Article PMC5540273 (PLoS ONE, 2017)
Like-named read-outs stand apart in the source and are kept apart here.

Assays:
GRK7 = conditions: concentration: 1 μM, replicates: in singlicate; n = 1
GSK3A = conditions: concentration: 1 μM, replicates: in singlicate; n = 1
GSK3B = conditions: n = 1
HASPIN = tested on: T1, HASPIN; conditions: concentration: 1 μM, replicates: in singlicate; n = 1
T1 construct: gene GSG2

HCK = conditions: concentration: 1 μM, replicates: in singlicate; n = 1
HIPK1 = conditions: concentration: 1 μM, replicates: in singlicate; n = 1
HIPK2 = conditions: concentration: 1 μM, replicates: in singlicate; n = 1
HIPK3 = conditions: concentration: 1 μM, replicates: in singlicate; n = 1
HIPK4 = conditions: concentration: 1 μM, replicates: in singlicate; n = 1
HPK1 = conditions: concentration: 1 μM, replicates: in singlicate; n = 1
HUNK = conditions: concentration: 1 μM, replicates: in singlicate; n = 1
ICK = conditions: concentration: 1 μM, replicates: in singlicate; n = 1
IGF1R = conditions: concentration: 1 μM, replicates: in singlicate; n = 1
IKK-alpha = tested on: T2, IKK-alpha; conditions: concentration: 1 μM, replicates: in singlicate; n = 1
T2 construct: gene CHUK

IKK-beta = tested on: T3, IKK-beta; conditions: concentration: 1 μM, replicates: in singlicate; n = 1
T3 construct: gene IKBKB

IKK-epsilon = tested on: T4, IKK-epsilon; conditions: concentration: 1 μM, replicates: in singlicate; n = 1
T4 construct: gene IKBKE

INSRR = conditions: concentration: 1 μM, replicates: in singlicate; n = 1
INSR = conditions: concentration: 1 μM, replicates: in singlicate; n = 1
IRAK1 = conditions: concentration: 1 μM, replicates: in singlicate; n = 1
IRAK3 = conditions: concentration: 1 μM, replicates: in singlicate; n = 1
[1] = concentration: 1 μM, replicates: in singlicate
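Also: KINOMEscan kinase panel screen.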

Cn1ccc2ncnc(Oc3ccc(NC(=O)Nc4ccccc4)cc3)c21
%Inh (GRK7): 0% | %Inh (GSK3A): 11% | %Inh (GSK3B; [1]): 0% | %Inh (HASPIN): 24% | %Inh (HCK): 0% | %Inh (HIPK1): 25% | %Inh (HIPK2): 17% | %Inh (HIPK3): 0% | %Inh (HIPK4): 5% | %Inh (HPK1): 0% | %Inh (HUNK): 0% | %Inh (ICK): 0% | %Inh (IGF1R): 0% | %Inh (IKK-alpha): 5% | %Inh (IKK-beta): 0% | %Inh (IKK-epsilon): 17% | %Inh (INSRR): 0% | %Inh (INSR): 14% | %Inh (IRAK1): 7% | %Inh (IRAK3): 0%

CC1=C(C(=O)Nc2cc3cn[nH]c3cc2F)C(c2ccc(C(F)(F)F)cc2)CC(=O)N1 (stereo not shown) [GSK429286]
%Inh (GRK7): 0% | %Inh (GSK3A): 10% | %Inh (GSK3B; [1]): 24% | %Inh (HASPIN): 0% | %Inh (HCK): 0% | %Inh (HIPK1): 0% | %Inh (HIPK2): 0% | %Inh (HIPK3): 13% | %Inh (HIPK4): 0% | %Inh (HPK1): 29% | %Inh (HUNK): 20% | %Inh (ICK): 13% | %Inh (IGF1R): 0% | %Inh (IKK-alpha): 0% | %Inh (IKK-beta): 56% | %Inh (IKK-epsilon): 5% | %Inh (INSRR): 0% | %Inh (INSR): 0% | %Inh (IRAK1): 31% | %Inh (IRAK3): 5%

CS(=O)(=O)c1ccc(-c2c(-c3ncn[nH]3)sc(N3CCOCC3)c2C#N)cc1
%Inh (GRK7): 43% | %Inh (GSK3A): 0% | %Inh (GSK3B; [1]): 24% | %Inh (HASPIN): 0% | %Inh (HCK): 43% | %Inh (HIPK1): 38% | %Inh (HIPK2): 24% | %Inh (HIPK3): 28% | %Inh (HIPK4): 8% | %Inh (HPK1): 0% | %Inh (HUNK): 0% | %Inh (ICK): 0% | %Inh (IGF1R): 7% | %Inh (IKK-alpha): 36% | %Inh (IKK-beta): 29% | %Inh (IKK-epsilon): 24% | %Inh (INSRR): 15% | %Inh (INSR): 0% | %Inh (IRAK1): 0% | %Inh (IRAK3): 100%

O=C(O)COc1ncnc2cc(-c3ccc4[nH]ncc4c3)sc12
%Inh (GRK7): 0% | %Inh (GSK3A): 25% | %Inh (GSK3B; [1]): 27% | %Inh (HASPIN): 41% | %Inh (HCK): 14% | %Inh (HIPK1): 45% | %Inh (HIPK2): 47% | %Inh (HIPK3): 47% | %Inh (HIPK4): 38% | %Inh (HPK1): 7% | %Inh (HUNK): 18% | %Inh (ICK): 31% | %Inh (IGF1R): 0% | %Inh (IKK-alpha): 28% | %Inh (IKK-beta): 19% | %Inh (IKK-epsilon): 4% | %Inh (INSRR): 19% | %Inh (INSR): 0% | %Inh (IRAK1): 29% | %Inh (IRAK3): 38%

O=C(Nc1n[nH]c2nc(-c3nccs3)c(Br)cc12)C1CCCC1 [SB-742609]
%Inh (GRK7): 0% | %Inh (GSK3A): 96.8% | %Inh (GSK3B; 1 µM): 59% | %Inh (HASPIN): 0% | %Inh (HCK): 0% | %Inh (HIPK1): 0% | %Inh (HIPK2): 0% | %Inh (HIPK3): 20% | %Inh (HIPK4): 8% | %Inh (HPK1): 33% | %Inh (HUNK): 0% | %Inh (ICK): 85% | %Inh (IGF1R): 21% | %Inh (IKK-alpha): 28% | %Inh (IKK-beta): 27% | %Inh (IKK-epsilon): 0% | %Inh (INSRR): 32% | %Inh (INSR): 9% | %Inh (IRAK1): 38% | %Inh (IRAK3): 0%

Cc1ccc(C(=O)Nc2ccc(Nc3ccnc4cc(-c5ccccn5)ccc34)cc2O)cc1.Cl [GW440146]
%Inh (GRK7): 0% | %Inh (GSK3A): 7% | %Inh (GSK3B; [1]): 4% | %Inh (HASPIN): 30% | %Inh (HCK): 72% | %Inh (HIPK1): 8% | %Inh (HIPK2): 0% | %Inh (HIPK3): 4% | %Inh (HIPK4): 0% | %Inh (HPK1): 34% | %Inh (HUNK): 23% | %Inh (ICK): 0% | %Inh (IGF1R): 18% | %Inh (IKK-alpha): 0% | %Inh (IKK-beta): 0% | %Inh (IKK-epsilon): 16% | %Inh (INSRR): 0% | %Inh (INSR): 1% | %Inh (IRAK1): 28% | %Inh (IRAK3): 3%

COc1ccc(Nc2nccc(-c3cccc(NC(=O)c4cc5cc(F)ccc5[nH]4)c3)n2)cc1 [GSK1229782]
%Inh (GRK7): 0% | %Inh (GSK3A): 31% | %Inh (GSK3B; [1]): 0% | %Inh (HASPIN): 39% | %Inh (HCK): 0% | %Inh (HIPK1): 0% | %Inh (HIPK2): 46% | %Inh (HIPK3): 0% | %Inh (HIPK4): 36% | %Inh (HPK1): 65% | %Inh (HUNK): 8% | %Inh (ICK): 0% | %Inh (IGF1R): 17% | %Inh (IKK-alpha): 21% | %Inh (IKK-beta): 13% | %Inh (IKK-epsilon): 0% | %Inh (INSRR): 0% | %Inh (INSR): 0% | %Inh (IRAK1): 25% | %Inh (IRAK3): 42%

CCn1c(-c2cccnc2O)nc2cnccc21 [SB-736715]
%Inh (GRK7): 0% | %Inh (GSK3A): 0% | %Inh (GSK3B; [1]): 0% | %Inh (HASPIN): 0% | %Inh (HCK): 0% | %Inh (HIPK1): 11% | %Inh (HIPK2): 0% | %Inh (HIPK3): 0% | %Inh (HIPK4): 0% | %Inh (HPK1): 4% | %Inh (HUNK): 0% | %Inh (ICK): 0% | %Inh (IGF1R): 0% | %Inh (IKK-alpha): 0% | %Inh (IKK-beta): 0% | %Inh (IKK-epsilon): 0% | %Inh (INSRR): 0% | %Inh (INSR): 0% | %Inh (IRAK1): 0% | %Inh (IRAK3): 0%

COC(=O)c1c(-c2ccccc2)c2cc(OC)ccc2c(=O)n1Cc1ccccc1
%Inh (GRK7): 24% | %Inh (GSK3A): 14% | %Inh (GSK3B; [1]): 18% | %Inh (HASPIN): 3% | %Inh (HCK): 22% | %Inh (HIPK1): 7% | %Inh (HIPK2): 11% | %Inh (HIPK3): 3% | %Inh (HIPK4): 0% | %Inh (HPK1): 0% | %Inh (HUNK): 0% | %Inh (ICK): 0% | %Inh (IGF1R): 0% | %Inh (IKK-alpha): 5% | %Inh (IKK-beta): 4% | %Inh (IKK-epsilon): 0% | %Inh (INSRR): 9% | %Inh (INSR): 0% | %Inh (IRAK1): 11% | %Inh (IRAK3): 12%

Cc1cccc(-c2nc(Nc3cccc(C(N)=O)c3)c3ccccc3n2)n1 [GW876019]
%Inh (GRK7): 9% | %Inh (GSK3A): 16% | %Inh (GSK3B; [1]): 12% | %Inh (HASPIN): 14% | %Inh (HCK): 24% | %Inh (HIPK1): 44% | %Inh (HIPK2): 43% | %Inh (HIPK3): 2% | %Inh (HIPK4): 0% | %Inh (HPK1): 36% | %Inh (HUNK): 44% | %Inh (ICK): 0% | %Inh (IGF1R): 4% | %Inh (IKK-alpha): 0% | %Inh (IKK-beta): 0% | %Inh (IKK-epsilon): 0% | %Inh (INSRR): 0% | %Inh (INSR): 0% | %Inh (IRAK1): 14% | %Inh (IRAK3): 10%

Cl.O=C(Nc1cccc(-c2nn3ncccc3c2-c2ccnc(Nc3cccnc3)n2)c1)c1c(F)cccc1F [GSK312879]
%Inh (GRK7): 0% | %Inh (GSK3A): 48% | %Inh (GSK3B; [1]): 25% | %Inh (HASPIN): 0% | %Inh (HCK): 52% | %Inh (HIPK1): 0% | %Inh (HIPK2): 0% | %Inh (HIPK3): 11% | %Inh (HIPK4): 0% | %Inh (HPK1): 31% | %Inh (HUNK): 0% | %Inh (ICK): 10% | %Inh (IGF1R): 25% | %Inh (IKK-alpha): 30% | %Inh (IKK-beta): 31% | %Inh (IKK-epsilon): 0% | %Inh (INSRR): 9% | %Inh (INSR): 11% | %Inh (IRAK1): 28% | %Inh (IRAK3): 0%
